In PubChem BioAssay (Tox21):
“And” between values parts separate entries of the source, which are not always exact repeats. Identical values can stand only once. Records with an inconclusive call do not appear. The source made the active and inactive calls. Calls come from the whole dose curve; as a rule, active = well fitted curve in the direction sought with a large enough effect in the repeat runs; inconclusive = weak or mixed curves; inactive = no such curve, though single readings can be large; an effect the other way counts as inactive or inconclusive.

Key:
[1] = A CellTox Green Cytotoxicity Assay to monitor cytotoxicity in HEK293 cells - 40 hour (AID 1224871); note: nearly all actives have a fitted effect of over 45% in size
How it was run: (§1)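 Read-out: fluorescence of a cell-impermeant cyanine dye staining DNA of dead cells, proportional to cytotoxicity. HEK293, 600 cells/well with reagent, compound (23 nL DMSO) added after 5 h; reads at 0, 8, 16, 24, 32, 40 h.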

[2] = qHTS RealTime-Glo MT Cell Viability Assay in HEK293 cells - 16 hour (AID 1224872); note: top concentration of the series differs between compounds; nearly all actives have a fitted effect of over 50% in size
How it was run: (§2)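 Cells + reagent dispensed (600 cells/well, HEK293) → 5 h at 37 C/5% CO2 → 23 nL compound in DMSO pinned → 40 h at 37 C → luminescence read at 0, 8, 16, 24, 32, 40 h.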

[3] = qHTS RealTime-Glo MT Cell Viability Assay in HepG2 cells - 8 hour (AID 1224873); note: nearly all actives have a fitted effect of over 55% in size
How it was run: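 HepG2 cells mixed with RealTime-Glo MT reagents (NanoLuc plus cell-permeant prosubstrate) were seeded at 600 cells/well, incubated 5 h at 37 C/5% CO2, then pinned with compounds in DMSO; nonlytic luminescence tracked viability during 40 h treatment.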

[4] = qHTS RealTime-Glo MT Cell Viability Assay in HEK293 cells - 40 hour (AID 1224874); settings: RealTime-Glo luminescence; max response: hits give low values; note: nearly all actives have a fitted effect of over 50% in size
How it was run: (§3)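 Luminescence readout at each listed time point; HEK293, 600 cells/well, RealTime-Glo MT reagent added with cells; compounds pinned (23 nL in DMSO) after 5 h at 37 C; continuous culture at 37 C.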

[5] = A CellTox Green Cytotoxicity Assay to monitor cytotoxicity in HEK293 cells - 24 hour (AID 1224875); note: series mostly up to about 77 µM; nearly all actives have a fitted effect of over 45% in size
How it was run: as §1

[6] = A CellTox Green Cytotoxicity Assay to monitor cytotoxicity in HepG2 cells - 16 hour (AID 1224876); note: nearly all actives have a fitted effect of over 45% in size
How it was run: (§4)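 HepG2, 600 cells/well premixed w/ CellTox Green; 5 h settle, 37 C/5% CO2; pintool cpd add (DMSO); 37 C, 40 h; fluorescence read at 0, 8, 16, 24, 32, 40 h.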

[7] = qHTS RealTime-Glo MT Cell Viability Assay in HepG2 cells - 32 hour (AID 1224877); note: nearly all actives have a fitted effect of over 55% in size
How it was run: (§5)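 Real-time, nonlytic viability: 600 HepG2 cells/well mixed with NanoLuc enzyme plus prosubstrate; 5 h settle, compound (DMSO) added by pintool; luminescence monitored over 40 h at 37 C.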

[8] = A CellTox Green Cytotoxicity Assay to monitor cytotoxicity in HepG2 cells - 24 hour (AID 1224878); note: nearly all actives have a fitted effect of over 45% in size
How it was run: as §4

[9] = A CellTox Green Cytotoxicity Assay to monitor cytotoxicity in HepG2 cells - 40 hour (AID 1224879); note: nearly all actives have a fitted effect of over 40% in size
How it was run: as §4

[10] = qHTS RealTime-Glo MT Cell Viability Assay in HEK293 cells - 0 hour (AID 1224880)
How it was run: as §3

[11] = A CellTox Green Cytotoxicity Assay to monitor cytotoxicity in HEK293 cells - 32 hour (AID 1224881); note: nearly all actives have a fitted effect of over 40% in size
How it was run: as §1

[12] = A CellTox Green Cytotoxicity Assay to monitor cytotoxicity in HepG2 cells - 0 hour (AID 1224882); note: nearly all actives have a fitted effect of over 35% in size
How it was run: as §4

[13] = A CellTox Green Cytotoxicity Assay to monitor cytotoxicity in HepG2 cells - 32 hour (AID 1224883); note: nearly all actives have a fitted effect of over 50% in size
How it was run: as §4

[14] = A CellTox Green Cytotoxicity Assay to monitor cytotoxicity in HEK293 cells - 8 hour (AID 1224884); note: nearly all actives have a fitted effect of over 35% in size
How it was run: as §1

[15] = qHTS RealTime-Glo MT Cell Viability Assay in HepG2 cells - 16 hour (AID 1224885); note: nearly all actives have a fitted effect of over 50% in size
How it was run: as §5

[16] = qHTS RealTime-Glo MT Cell Viability Assay in HEK293 cells - 24 hour (AID 1224886)
How it was run: as §2

[17] = qHTS RealTime-Glo MT Cell Viability Assay in HEK293 cells - 8 hour (AID 1224887)
How it was run: as §3

[18] = A CellTox Green Cytotoxicity Assay to monitor cytotoxicity in HEK293 cells - 16 hour (AID 1224888); note: nearly all actives have a fitted effect of over 35% in size
How it was run: as §1

[19] = qHTS RealTime-Glo MT Cell Viability Assay in HepG2 cells - 0 hour (AID 1224889); note: nearly all actives have a fitted effect of over 50% in size
How it was run: as §5

[20] = A CellTox Green Cytotoxicity Assay to monitor cytotoxicity in HepG2 cells - 8 hour (AID 1224890); note: nearly all actives have a fitted effect of over 45% in size
How it was run: as §4
% is set by controls: 0 for no effect and ±100 for the full control effect.

CCOc1cc(OP(=S)(OC)OC)nc(CC)n1
inactive: Potency [1] | Potency [2] | outcome [3] | max response [4] 6.75% | Potency [5] | Potency [6] | Potency [7] | Potency [8] | Potency [9] | outcome [10] | Potency [11] | outcome [12] | Potency [13] | Potency [14] | Potency [15] | Potency [16] | Potency [17] | Potency [18] | outcome [19] | Potency [20]

N#CN
inactive: Potency [1] | Potency [2] | outcome [3] | max response [4] 4.8% | Potency [5] | Potency [6] | Potency [7] | Potency [8] | Potency [9] | outcome [10] | Potency [11] | outcome [12] | Potency [13] | Potency [14] | Potency [15] | Potency [16] | Potency [17] | outcome [19] | Potency [20]

CON(C)C(=O)Nc1ccc(Br)cc1
inactive: Potency [1] | Potency [2] | outcome [3] | max response [4] -9.38% | Potency [5] | Potency [6] | Potency [7] | Potency [8] | Potency [9] | outcome [10] | Potency [11] | outcome [12] | Potency [13] | Potency [14] | Potency [15] | Potency [16] | Potency [17] | Potency [18] | Potency [20]

CC(Cc1ccccc1)NCCCCl (configuration not stated)
inactive: Potency [1] | Potency [2] | outcome [3] | max response [4] 5.94% | Potency [5] | Potency [6] | Potency [7] | Potency [8] | Potency [9] | outcome [10] | Potency [11] | outcome [12] | Potency [13] | Potency [14] | Potency [15] | Potency [16] | Potency [17] | Potency [18] | outcome [19] | Potency [20]

N#CN=C1SCCN1Cc1ccc(Cl)nc1
inactive: Potency [1] | Potency [2] | outcome [3] | max response [4] -3.59% | Potency [5] | Potency [6] | Potency [7] | Potency [8] | Potency [9] | outcome [10] | Potency [11] | outcome [12] | Potency [13] | Potency [14] | Potency [15] | Potency [16] | Potency [17] | Potency [18] | outcome [19] | Potency [20]

c1cncc([C@@H]2CCCCN2)c1
inactive: Potency [1] | Potency [2] | outcome [3] | max response [4] 9.53% | Potency [5] | Potency [6] | Potency [7] | Potency [8] | Potency [9] | outcome [10] | Potency [11] | outcome [12] | Potency [13] | Potency [14] | Potency [15] | Potency [16] | Potency [17]

CCN(CC)CCOC(=O)C(O)(c1ccccc1)c1ccccc1
inactive: Potency [1] | Potency [2] | outcome [3] | max response [4] -0.657% | Potency [5] | Potency [6] | Potency [7] | Potency [8] | Potency [9] | outcome [10] | Potency [11] | outcome [12] | Potency [13] | Potency [14] | Potency [15] | Potency [16] | Potency [17] | Potency [18] | outcome [19] | Potency [20]

O=C1CCCCC1Cl (configuration not stated)
inactive: Potency [1] | Potency [2] | outcome [3] | max response [4] 11.3% | Potency [5] | Potency [6] | Potency [7] | Potency [8] | Potency [9] | outcome [10] | Potency [11] | outcome [12] | Potency [13] | Potency [14] | Potency [15] | Potency [16] | Potency [17] | Potency [18] | outcome [19] | Potency [20]

CNC(=O)Oc1cc(C)c(N(C)C)c(C)c1
inactive: Potency [1] | Potency [2] | outcome [3] | max response [4] -10.9% | Potency [5] | Potency [6] | Potency [7] | Potency [8] | Potency [9] | outcome [10] | Potency [11] | outcome [12] | Potency [13] | Potency [14] | Potency [15] | Potency [16] | Potency [17] | Potency [18] | outcome [19] | Potency [20]

C=CCCC#N
inactive: Potency [1] | Potency [2] | outcome [3] | max response [4] 6.33% | Potency [5] | Potency [6] | Potency [7] | Potency [8] | Potency [9] | outcome [10] | Potency [11] | outcome [12] | Potency [13] | Potency [14] | Potency [15] | Potency [16] | Potency [17] | outcome [19] | Potency [20]

CC(C)[C@]12CC(=O)[C@H](C)[C@H]1C2
inactive: Potency [1] | Potency [2] | outcome [3] | max response [4] -4.49% | Potency [5] | Potency [6] | Potency [7] | Potency [8] | Potency [9] | outcome [10] | Potency [11] | outcome [12] | Potency [13] | Potency [14] | Potency [15] | Potency [16] | Potency [17] | Potency [18] | Potency [20]

O=C(O)C(F)(F)C(F)(F)C(F)(F)C(F)(F)C(F)(F)C(F)(F)F
inactive: Potency [1] | Potency [2] | outcome [3] | max response [4] -16.5% | Potency [5] | Potency [6] | Potency [7] | Potency [8] | Potency [9] | outcome [10] | Potency [11] | outcome [12] | Potency [13] | Potency [14] | Potency [15] | Potency [16] | Potency [17] | Potency [18] | outcome [19] | Potency [20]

C/C(=N\NC(=O)Nc1cc(F)cc(F)c1)c1ncccc1C(=O)O
inactive: Potency [1] | Potency [2] | outcome [3] | max response [4] -7.58% and 0.112% | Potency [5] | Potency [6] | Potency [7] | Potency [8] | Potency [9] | outcome [10] | Potency [11] | outcome [12] | Potency [13] | Potency [14] | Potency [15] | Potency [16] | Potency [17] | Potency [18] | outcome [19] | Potency [20]

O=C(CCl)NCO
inactive: Potency [1] | Potency [2] | outcome [3] | max response [4] 1.67% | Potency [5] | Potency [6] | Potency [7] | Potency [8] | Potency [9] | outcome [10] | Potency [11] | outcome [12] | Potency [13] | Potency [14] | Potency [15] | Potency [16] | Potency [17] | Potency [18] | Potency [20]
